Bioassay records deposited in PubChem BioAssay by National Center for Advancing Translational Sciences (NCATS).
Rows were chosen to be rich in hits. Some 3% of all compounds tested hit in one or more screens of this group.
KAT2A inh = blocks human GCN5L2 histone acetyltransferase. Q92830. GCN5L2 HAT assay, ThioGlo1 CoA-SH fluorescence. Potency, µM (highest dose often 58.9 µM), for the others: at the highest dose activity change, negative = inhibition, most hits filed as inhibitors. 390,000 tested, 0.21% active. AID 504327
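GCN5L2 (20 nM) in 50mM HEPES pH 7.5, 0.1mM EDTA, 0.01% Tween-20 preincubated 15 min with compounds at room temperature. Reaction started with H3(1-25) 75uM, acetyl-CoA 70uM, ThioGlo1 50uM; CoA-thiol fluorescence (Ex340/Em540) read at 0 and 20 min.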
VDR inh = blocks the human vitamin D receptor | 400,000 tested, 0.93% active | P11473 | AID 504847 | Potency, µM, without a hit: max response, negative = inhibition, most hits filed as inhibitors | VDR-SRC2-3 peptide fluorescence polarization, 2 h
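The screen uses fluorescence polarization to detect compounds that interfere with recruitment of the SRC2-3 coactivator peptide to VDR; plates are read after 2 h at room temperature.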
ALOX12 inh = blocks human arachidonate 12S-lipoxygenase; AID 1671190; P18054; Potency, µM (top dose mostly 108 µM), without a hit: at the highest dose activity change, negative = inhibition, actives largely listed as inhibitors; purified 12hLO, xylenol orange hydroperoxide absorbance; 580,000 tested, 1.1% active
Target sequence (P18054 whole entry, looked up): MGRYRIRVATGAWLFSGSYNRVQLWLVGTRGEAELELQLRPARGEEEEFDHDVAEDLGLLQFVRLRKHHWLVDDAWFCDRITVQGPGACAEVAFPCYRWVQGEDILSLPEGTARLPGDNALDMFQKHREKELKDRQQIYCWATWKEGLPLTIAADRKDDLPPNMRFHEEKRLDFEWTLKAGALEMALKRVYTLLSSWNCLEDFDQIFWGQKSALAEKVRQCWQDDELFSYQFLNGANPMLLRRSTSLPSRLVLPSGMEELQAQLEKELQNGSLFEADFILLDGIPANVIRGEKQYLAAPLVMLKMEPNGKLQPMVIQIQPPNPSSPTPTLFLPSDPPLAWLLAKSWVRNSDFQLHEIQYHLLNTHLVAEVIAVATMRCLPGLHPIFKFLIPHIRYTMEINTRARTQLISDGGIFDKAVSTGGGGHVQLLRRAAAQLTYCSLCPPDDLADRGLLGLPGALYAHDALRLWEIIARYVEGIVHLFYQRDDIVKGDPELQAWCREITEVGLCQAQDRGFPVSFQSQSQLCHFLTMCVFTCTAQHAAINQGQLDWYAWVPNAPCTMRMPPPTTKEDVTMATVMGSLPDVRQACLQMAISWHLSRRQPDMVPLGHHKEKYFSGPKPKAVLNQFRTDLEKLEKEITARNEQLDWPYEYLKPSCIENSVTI
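Purified human 12hLO at 150 nM in 25 mM Hepes, 0.01% Triton X-100, pH 7.0, preincubated 15 min at room temperature with compound. Reaction started with 40 uM arachidonic acid, 30 min at room temperature. Hydroperoxide measured by Fe-xylenol orange, 573/405 nm absorbance ratio.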
PLK1 PBD inh = PLK1 (human) polo-box domain binding inhibition. Plk1 PBD binding of FITC phosphopeptide, fluorescence polarization. Potency, µM, inactives show max response, negative = inhibition, usual class: inhibitors. 360,000 tested, 2.8% active; also: series mostly up to about 57 µM; nearly all actives have a fitted effect of over 65% in size
* hit, by the source's call; u = inconclusive; x = no result given; ! = not active in a repeat; [ ] = dose if it differs, or a comment. Calls follow the shape of the dose curve; as a rule, active = well fitted curve in the direction sought with a large enough effect; inconclusive = small, poorly fitted or top-dose-only effect, or another doubt; inactive = no such curve, though single readings can be large; an effect the other way counts as inactive or inconclusive. % is scaled to controls: 0 for no effect and ±100 for the full control effect; potency is read from the fitted curve at half-maximal effect.

SMILES	KAT2A inh	VDR inh	ALOX12 inh	PLK1 PBD inh
Cc1cccc2sc(=S)[nH]c12	x	x	31.6µM*	21.2µM*
O=C(NNS(=O)(=O)c1ccccc1[N+](=O)[O-])c1cccc([N+](=O)[O-])c1	-1.2%	-1.5%	13.7%	16.8µM*
Cc1cc(N2C(=O)C(O)=C(C(=O)c3cc4ccccc4o3)C2c2cccc(Cl)c2)no1 (stereo not given)	u	-18.4%	u	u
COC(C(=O)N/N=C(\C)CC(C)(C)c1ccccc1)c1ccccc1 (stereo not given)	x	x	6.1%	x
CCN(C(=O)COC(=O)Cc1sc(N)nc1-c1ccc(C)cc1)c1cccc2ccccc12	x	x	-2.5%	x
CCC(=O)Nc1ccc(C=C(C(C)=O)C(C)=O)cc1	-6.7%	79.4µM*	u	-12.8%
O=C(Cn1nc(Cl)nc1Cl)c1ccccc1	-12.4%	-7.4%	20.7%	16.8µM*
Cc1ccccc1-c1nn2c(COc3ccccc3)nnc2s1	x	x	5.6%	x
CCC1CCc2c(sc(NC(=O)c3cnccn3)c2C(N)=O)C1 (stereo not given)	-7.1%	u	2.3%	2.99µM*
COc1ccc(-c2nn(-c3ccccc3)cc2/C=C2/SC(=S)N(CCC(=O)O)C2=O)c(C)c1	u	u	0.0%	11.9µM*
COc1ccccc1NC(=O)C(Sc1ccccc1)c1ccccc1 (stereo not given)	-18.9%	17.1%	-1.3%	3.8%
Cc1ccc(OCC(=O)N(Cc2ccc(C)o2)C2CCS(=O)(=O)C2)cc1 (stereo not given)	0.9%	u	-8.4%	26.7µM*
CN=C1S/C(=C\c2cn(CC(=O)OC)c3ccccc23)C(=O)N1C	-9.0%	15.9%	-14.1%	7.4%
CCCCN(C)c1ccc(-c2n[nH]c(=O)c3ccccc23)cc1[N+](=O)[O-]	x	x	-1.2%	x
O=[N+]([O-])c1ccc(S(=O)(=O)Nc2ccccc2-n2cccn2)cc1	x	x	19.5%	x
[O-]/[N+](=C/c1ccco1)c1ccccc1	-8.0%	11.3%	u	-3.3%
O=C(NC1CCCCC1)c1cccc2ncccc12	x	x	-1.2%	x
NS(=O)(=O)c1ccc(NC(=S)NC2CCCCC2)cc1	0.4%	u	u	10.6µM*
Cc1ccnc(NS(=O)(=O)c2ccc(NC(=O)C3CCCCC3)cc2)n1	-2.8%	-0.2%	-11.4%	-7.6%
Cc1c(S(=O)(=O)c2ccc(F)cc2)c(N)n(Cc2cccnc2)c1C	x	x	-27.7%	x
COc1ccc(-c2nnc(SCc3ccccn3)n2C)cc1	1.1%	4.1%	6.0%	29.9µM*
NC(=O)c1c(NC(=O)CCCC(=O)O)sc2c1CCCCCC2	-2.6%	u	-9.0%	26.7µM*
CCOc1ccccc1C(=O)NC(C(=O)OCC(C)C)C(C)C (stereo not given)	x	x	-7.0%	x
Fc1ccc(CSc2nc3ccccc3s2)cc1	x	x	18.1%	x
CN(Cc1ccccc1)c1cc2c(c3c1ccn3C)C1CCC2O1 (stereo not given)	x	x	u	-19.6%
SMILES	KAT2A inh	VDR inh	ALOX12 inh	PLK1 PBD inh
O=C(c1ccc2c(c1)N(C(=O)C1CC1)CC2)N1CCCC1	x	x	14.5%	x
CCOC(=O)C1=C(C)NC(=NC)SC1c1ccccc1 (stereo not given)	-0.4%	-3.6%	-4.2%	21.2µM*
CCCCNC(=S)NC1CCCC1	0.5%	0.5%	-15.5%	-8.9%
CC[C@](N)(CCC(=O)O)C(=O)O	-3.1%	-4.7%	2.82µM*!	x
O=C(CCCNC(=O)c1ccc(Cl)cc1)Nc1ccc(S(=O)(=O)Nc2ncccn2)cc1	2.9%	u	12.0%	26.7µM*
CCCC(=O)N1CCC(N2C(=O)C3(CCCCC3)C2c2ccccc2)CC1 (stereo not given)	x	x	-4.7%	x
S=C(NCc1ccco1)Nc1cc(-c2ccccc2)[nH]n1	-14.2%	12.6%	5.01µM*	-15.7%
O=S(=O)(c1ccc2oc(=S)[nH]c2c1)N1CCOCC1	-20.1%	u	u	2.67µM*
Fc1ccccc1C1CC(c2ccco2)=Nc2ccccc2S1 (stereo not given)	-11.2%	79.4µM*	-24.7%	-13.1%
N#CC1=C(c2ccccc2)C(O)(c2ccccc2)NC1=O (stereo not given)	x	x	3.7%	x
CC(Sc1nncn1-c1cccc(Cl)c1)c1nc2ccccc2c(=O)[nH]1 (stereo not given)	x	x	-4.7%	x
Cc1ccsc1CN(C)Cc1ccccc1	x	x	23.6%	x
O=C(Cn1nc(Cl)nc1Cl)c1ccc2c(c1)OCCO2	-1.2%	0.9%	0.5%	11.9µM*
CCNc1nc(NCC)n2c(SCC(=O)Nc3ccccc3F)nnc2n1	u	-6.6%	-17.2%	11.9µM*
CNC(=O)CNC(=O)c1cc(-c2ccc(C)cc2)nc2ccccc12	x	x	-28.9%	x
C=CC[n+]1c(-c2ccc(Cl)cc2Cl)csc1Nc1c(C)n(C)n(-c2ccccc2)c1=O	3.3%	21.3%	u	-12.7%
Cc1cc(OCc2nc3ccccc3s2)ccc1N	-19.9%	u	u	10.6µM*
Cc1ccc(C(C)C)c(OCC(O)CN2CCN(CCO)CC2)c1 (stereo not given)	-3.5%	-7.4%	10µM*	-7.5%
CC(NS(=O)(=O)c1ccc2c(c1)c(=O)n(C)c(=O)n2C)C(=O)NC1CCCCC1 (stereo not given)	-5.0%	-28.9%	-3.9%	26.7µM*
